# Measurements as given in the supplement of paper PMC6555819.
# Experiments:
# Assay in all cases: PBM binding z-score (relative to random genomic background probes); higher = stronger binding; sequences stand for … in GC…GCGATTGACAGCGTAGAATGAAGG
# [1] = test system: FXR:RXRa (NR concentration 270 nM, RXRa partner concentration 90 nM)
# Procedure, shortened: (§1)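 Ligand-free nuclear receptor dimers were applied to custom Agilent 4×180K protein-binding microarrays whose double-stranded probes carried direct-repeat seeds, single-nucleotide variants, half-site ablations and random human genomic background sequences in 34-nt variable regions. Incubation lasted 1 h. Binding z-scores were computed against the random background probes from regression-normalized fluorescence.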
# [2] = test system: LXRa:RXRa (NR concentration 270 nM, RXRa partner concentration 90 nM)
# Procedure, shortened: as §1
# [3] = test system: LXRa homodimer (NR concentration 270 nM)
# Procedure, shortened: as §1
# [4] = test system: LXRb:RXRa (NR concentration 270 nM, RXRa partner concentration 90 nM)
# Procedure, shortened: as §1
# [5] = test system: LXRb homodimer (NR concentration 270 nM)
# Procedure, shortened: as §1
# [6] = test system: PPARa:RXRa (NR concentration 270 nM, RXRa partner concentration 90 nM)
# Procedure, shortened: as §1
# [7] = test system: PPARg:RXRa (NR concentration 180 nM, RXRa partner concentration 90 nM)
# Procedure, shortened: as §1
# [8] = test system: PPARg:RXRa 270nM:90nM, anti-RXR (NR concentration 270 nM, RXRa partner concentration 90 nM)
# Procedure, shortened: as §1
# [9] = test system: PPARg:RXRa 30nM:10nM, anti-RXR (NR concentration 30 nM, RXRa partner concentration 10 nM)
# Procedure, shortened: as §1
# [10] = test system: PPARg:RXRa 90nM:30nM, anti-RXR (NR concentration 90 nM, RXRa partner concentration 30 nM)
# Procedure, shortened: as §1
Sequence,PBM binding z-score [1],PBM binding z-score [2],PBM binding z-score [3],PBM binding z-score [4],PBM binding z-score [5],PBM binding z-score [6],PBM binding z-score [7],PBM binding z-score [8],PBM binding z-score [9],PBM binding z-score [10]
CCTACTGGGCCAATAAGGTCATTGATGCCGATAA,2.84,2.93,1.06,3.03,-0.277,4.04,2.89,3.1,0.789,2.38
CGTCCAAGGTCAAGGTGAGTGAAAGAGACTCGAA,7.1,4.92,0.292,3.92,0.281,5.71,5.33,5.61,2.05,4.04
TCTCGGAGGACACGAAACGTCAGAGCTCGACATC,0.138,-0.218,-0.617,-0.347,-0.872,-0.13,0.395,0.915,2.04,1.4
TAGCCTAGGTCATTCAGGGGCCAGAATAGAAAGC,4.69,3.94,0.569,3.21,1.34,3.9,2.33,2.29,0.331,1.44
ATATGTAGGTTAGGGTAATTCAGAAAGTAGGGAA,1.61,1.22,0.994,1.87,1.03,3.31,4.75,3.91,2.13,3.13
CATACAGGGTCCGCTAGGCCAGAGTAGGGACGGC,-0.192,-0.435,-0.418,-0.869,-0.218,-1.11,0.155,-0.418,-0.876,-0.844
CGAACTAGGTCAAAAGACAGTGAAAGGCGACGTA,3.09,2.03,-0.16,1.47,-0.191,4.46,8.06,7.08,5.52,7.26
CGCCCAAGGTCAGCAGGTCAGTGAAAGCGACGTG,5.7,4.2,0.381,2.99,-0.0743,4.81,3.8,4.59,1.02,2.98
CTCGAAAGGTCGGTTGAGGTGACTATACGGATAA,3.63,1.84,-0.14,1.58,0.0463,2.63,0.621,1.11,0.252,0.639
CCTACTGGGCCAAAGGCCATTGATTCCAATGCTC,-0.204,-0.344,-0.23,-0.115,-0.699,3.51,7.53,7.54,6.63,7.44
CGTCCAAGGTCATAGGAGGTCACTGAAGACAGAT,7.73,7.6,6.16,6.62,1.26,6.26,6.52,6.6,3.16,5.31
AGCGAAAGGTCGAAGGTGAGTATACCCACCCGAA,4.1,3.39,-0.15,2.68,-0.267,4.61,4.72,5.09,2.12,4.25
CGAACTAGGTCCCCAGGACAGTGAAGAGGTTGGA,-0.407,-0.759,-0.417,-0.926,-1.3,0.171,0.418,0.762,-0.453,0.0759
ATATGTAGGTTAGGGTCATTCACAAAGTAGGGAA,4.56,4.43,1.56,4.7,1.64,5.7,7.65,6.7,3.97,6.22
ATACCAAGGTTATCGTGAGGTCGTTGATACTAAC,3.14,4.42,2.28,2.93,0.533,2.77,1.24,1.56,0.633,1.07
ATATGTGGGTTATCGGGTCATTCAGTTTGCGCAT,3.03,2.75,1.74,3.53,1.8,4.86,6.89,5.78,3.08,5.43
ACTAGCAGGCCAAGAGTCACTCAAGATTAGTCCG,0.0217,-0.0111,-0.373,-0.29,-0.882,1.46,2.56,4.08,2.06,3.48
CCTACTGGGCCATGAAAGGTCATTGATTCAGTGA,3.25,4.74,4.74,3.86,0.00492,4.16,2.9,4.17,1.44,3.24
ATCGAAACGTCGACGAGGTGAGTATACACCGTTT,-0.264,-0.5,-0.605,-0.525,-0.00441,-0.269,0.855,-0.111,-0.111,-0.157
CACACTAGGTCAAGAGGTCAAAGTCCGCTTCCCG,7.5,6.61,7.43,5.8,2.67,6.33,9.41,7.85,7.67,8.14
ATCGAAAGGTCGAAAGTGAGTATACCCACCCGAA,3.56,3.24,0.172,2.67,0.816,3.74,2.17,2.5,1.05,2.05
CGAATTAGGTCAAAGGACAGTGAAAGGCGACGTA,4.51,3.08,0.314,2.23,0.106,6.11,9.47,8.69,8.66,9.34
CTCGAAAGGTCGTGCTCAGGTGAGTATGCCAAAC,4.94,4.15,0.0245,3.2,-0.0304,4.79,2.57,3.95,1.25,2.67
CGAACTAGGTCAAAGGAAAGTGAAAGGCGACGTA,3.12,1.88,-0.168,1.2,-0.265,4.7,8.32,7.07,5.62,7.13
